Reference: PubChem BioAssay (NCI)
The panel holds about 79,000 compounds, 15% with a hit somewhere; the sample as a whole holds those more often. Unmarked numbers belong to inactive results. Activity calls are given as the source filed them. No stated cut-off is given here; in the data, active means growth inhibition above about 70%; inactive means the rest.

assay: NCI Yeast Anticancer Drug Screen. Data for the sgs1 mgt1 strain (AID 161);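 further: 0% = growth of cultures given vehicle only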; conditions: S. cerevisiae sgs1 mgt1 strain, at 50.0 µM, active compounds read high
Procedure, shortened: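 Inhibition of yeast growth, normalised to vehicle-treated controls, is reported for a strain bearing genetic alterations in DNA damage repair.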

Structure (SMILES) | growth inhibition
CC1(C(Cl)Cl)C=CC(=O)c2ccccc21 (stereo not given) | 21.4%
NC(C(F)(F)F)(C(F)(F)F)P(=O)(Cc1ccccc1)Cc1ccccc1 | -18.7%
COC1CCC(C(C)(C)C)CC1 (stereo not given) | 0.15%
O=C(NCCc1c(-c2ccccc2)[nH]c2ccccc12)C1CCCCC1 | 32.6%
CCCCC1CCC2CCCCC2C1 (stereo not given) | -8.05%
Cc1cc(=O)n2[nH]nnc2n1 | 26.4%
COC(=O)CNC(=O)C(Cc1ccccc1)NC(=O)OCc1ccccc1 (stereo not given) | -1.55%
C=CCSc1ccc(Cl)cc1[N+](=O)[O-] | 6.05%
N#CC1(OC2OC(CO)C(O)C(O)C2O)C=CCC1 (stereo not given) | 4.45%
Brc1cc2ccccc2nc1-c1ccccc1 | 1%
CN(C)NC(=O)Nc1cccc2ccccc12 | -6.15%
COC(=O)C(CC(=O)Nc1ccc(Cl)c(Cl)c1)C(=O)C(=O)NC1C2CC3CC(C2)CC1C3 (stereo not given) | -14.1%
CCOC(=O)C1C(C)C2(C#N)C(=N)OC1(C)C2(C#N)C#N (stereo not given) | -6.6%
S=c1sc2c(Cl)nc(Cl)nc2n1-c1ccccc1 | -13.6%
COc1ccc(C=Nc2ccc(O)cc2)cc1 | -8.35%
COc1cc(C(O)CCBr)c(OC)cc1C (stereo not given) | -20.2%
COc1ccc(/C=N/N=C/c2ccc(OC)cc2)cc1 | -14.1%
CCCCCCCCOC(=O)c1cc([N+](=O)[O-])c(Sc2ncnc3nc[nH]c23)c([N+](=O)[O-])c1 | 25.9%
CN1CCN(C(=O)NC2CCCCC2)CC1 | 3.35%
O=CC1=CCC2c3[nH]c4ccccc4c3CCN2C1 (stereo not given) | 25.7%

Structure (SMILES) | growth inhibition
C=C1C(=O)OC2C1C(OC(=O)/C(=C/C)COC(C)=O)CC1(CO1)C1C(OC(=O)/C(=C/C)CO)C=C(C)C21 (stereo not given) | -21.1%
CCc1ccccc1OCC(O)CO (stereo not given) | -6.2%
Cc1ccc2nc(CN(CCO)CCO)cc(=O)n2c1 | 40.5%
CCOC(=O)C(C)(C(C)=O)c1nc(=S)[nH]c(=S)[nH]1 (stereo not given) | 2.1%
CCCCCCCCCCCCCCCCS(=O)(=O)N/N=C(\c1ccc(C(C)C)cc1)N1CCOCC1 | 12.7%
NC(=O)C(=CNC(=S)Nc1ccc(S(=O)(=O)Nc2ccccn2)cc1)C(N)=O | 22.3%
CCOC(=O)C1CC(=O)c2cc(OC)c(OC)cc2C1c1ccc(OC)c(OC)c1 (stereo not given) | 0.1%
COC(=O)c1cc2cccn2cn1 | -13.2%
O=C1c2cc([N+](=O)[O-])cc3cc([N+](=O)[O-])cc(c23)C(=O)N1CCNCCNCCNCCN1C(=O)c2cc([N+](=O)[O-])cc3cc([N+](=O)[O-])cc(c23)C1=O | 91.5% (active)
C1CSCCSCSCCS1 | 17.8%
CCCCCCCCCCCO/N=C\c1c2c(O)c3c(O)c(C)c4c(c3c1O)C(=O)C(C)(O/C=C\C(OC)C(C)C(OC(C)=O)C(C)C(O)C(C)C(O)C(C)/C=C\C=C(\C)C(=O)N2)O4 (stereo not given) | -13.7%
CC1(C)c2ccccc2C(=O)c2ccccc21 | 2.6%
CCC(CC)OCc1ccccc1 | 6.6%
CCCCCCC(C)(O)C(C)O (stereo not given) | 24.2%
CC[N+](C)(CC)c1cccc(OC(=O)N2CCCCC2)c1 | 16.4%
S=C1Cc2c(-c3ccccc3)cc(-c3ccc(Cl)cc3)nc2-c2ccccc2N1 | 5.65%
CCCC(=O)/C=C\c1ccccc1 | 6.55%
Cc1ccc(S(=O)(=O)NCNS(=O)(=O)c2ccc(C)cc2)cc1 | 2.05%
N#C/C(=C\C=C\c1ccccc1)C(N)=O | -27.4%
O=C(C#CP(=O)(O)c1ccccc1)c1ccccc1 | -6.2%
